Measured values from the supplement of paper PMC8371130.
Structures can show the parent of a compound that is named as a salt.

Tested on: HL-1
Experiment: relative cell viability (CellTiter-Glo) vs DMSO control (% of DMSO control); higher = more viable cells
Method in brief: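 HL-1 mouse atrial cardiomyocytes were plated in 384-well plates at 1000 cells per well together with compounds at 40, 200, 1000 or 5000 nM in 0.01% DMSO. One day later, cells went to a hypoxic workstation (1% O2) for 48 h, then were reoxygenated for 24 h in a normal incubator, or stayed in normoxia for the same time. Cell viability was read by CellTiter-Glo luminescence and normalised to vehicle-treated control cells.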

[1] = oxygen condition: hypoxia 48 h (1% O2) + reoxygenation 24 h, 40 nM
[2] = oxygen condition: hypoxia 48 h (1% O2) + reoxygenation 24 h, 200 nM
[3] = oxygen condition: hypoxia 48 h (1% O2) + reoxygenation 24 h, 1000 nM
[4] = oxygen condition: hypoxia 48 h (1% O2) + reoxygenation 24 h, 5000 nM
[5] = oxygen condition: normoxia 72 h, 40 nM
[6] = oxygen condition: normoxia 72 h, 200 nM
[7] = oxygen condition: normoxia 72 h, 1000 nM
[8] = oxygen condition: normoxia 72 h, 5000 nM

In the case of `CN(C)C(=O)Oc1ccc[n+](C)c1` [Pyridostigmine Bromide], the relative cell viability [1] is reported as 98.7, the relative cell viability [2] is reported as 104 and the relative cell viability [3] is reported as 103. The relative cell viability [4] was 103, the relative cell viability [5] was 92.1 and the relative cell viability [6] was 104. For the same compound, the relative cell viability [7] was 95.5 and the relative cell viability [8] was 100.
Work on `CC(C)N(CCNC(=O)CN1CCCC1=O)C(C)C` [Pramiracetam] yielded a relative cell viability [1] of 104, a relative cell viability [2] of 103 and a relative cell viability [3] of 106. It also gave a relative cell viability [4] of 112, a relative cell viability [5] of 98.6 and a relative cell viability [6] of 104. For the same compound, the relative cell viability [7] was 107 and the relative cell viability [8] was 111.
In the case of `Cc1cccc([C@H](C)c2c[nH]cn2)c1C` [Dexmedetomidine], the relative cell viability [1] is reported as 112, the relative cell viability [2] is reported as 105 and the relative cell viability [3] is reported as 106. For the same compound, the relative cell viability [4] was 107, the relative cell viability [5] was 107 and the relative cell viability [6] was 104. For the same compound, the relative cell viability [7] was 118 and the relative cell viability [8] was 116.
`C[C@@H]1O[C@@H](O[C@H]2C[C@@H](O)[C@]3(CO)[C@H]4[C@H](O)C[C@]5(C)[C@@H](C6=CC(=O)OC6)CC[C@]5(O)[C@@H]4CC[C@]3(O)C2)[C@H](O)[C@H](O)[C@H]1O` [Ouabain] showed a relative cell viability [1] of 101, a relative cell viability [2] of 103 and a relative cell viability [3] of 95.3. It also gave a relative cell viability [4] of 115, a relative cell viability [5] of 105 and a relative cell viability [6] of 105. For the same compound, the relative cell viability [7] was 98.8 and the relative cell viability [8] was 124.
`C[N+](C)(C)CCCCCCCCCC[N+](C)(C)C` [Decamethonium bromide] gave a relative cell viability [1] of 106, a relative cell viability [2] of 103 and a relative cell viability [3] of 107. It also gave a relative cell viability [4] of 112, a relative cell viability [5] of 107 and a relative cell viability [6] of 103. It also gave a relative cell viability [7] of 106 and a relative cell viability [8] of 117.
`CC(=O)O[C@@]12CO[C@@H]1C[C@H](O)[C@@]1(C)C(=O)[C@H](O)C3=C(C)[C@@H](O)C[C@@](O)([C@@H](OC(=O)c4ccccc4)[C@H]21)C3(C)C` was tested, and the relative cell viability [1] was 86.6, the relative cell viability [2] was 102 and the relative cell viability [3] was 105. The relative cell viability [4] was 113, the relative cell viability [5] was 105 and the relative cell viability [6] was 105. It also gave a relative cell viability [7] of 103 and a relative cell viability [8] of 124.
`COc1ccc(C(=O)N2CCCC2=O)cc1` [Aniracetam] showed a relative cell viability [1] of 106, a relative cell viability [2] of 111 and a relative cell viability [3] of 110. The relative cell viability [4] was 113, the relative cell viability [5] was 101 and the relative cell viability [6] was 104. The relative cell viability [7] was 111 and the relative cell viability [8] was 116.
`C=CC[C@]1(O)CC[C@H]2[C@@H]3CCC4=CC(=O)CCC4=C3C=C[C@@]21C` [Altrenogest] was tested, and the relative cell viability [1] was 105, the relative cell viability [2] was 110 and the relative cell viability [3] was 106. It also gave a relative cell viability [4] of 108, a relative cell viability [5] of 104 and a relative cell viability [6] of 107. For the same compound, the relative cell viability [7] was 102 and the relative cell viability [8] was 105.
Work on `C[C@]12CCC(=O)C=C1C=C[C@@H]1[C@@H]2CC[C@@]2(C)[C@H]1CC[C@@]2(O)CCC(=O)O` [Potassium Canrenoate] yielded a relative cell viability [1] of 100, a relative cell viability [2] of 96.7 and a relative cell viability [3] of 97.6. It also gave a relative cell viability [4] of 103, a relative cell viability [5] of 101 and a relative cell viability [6] of 98.6. For the same compound, the relative cell viability [7] was 94.2 and the relative cell viability [8] was 108.
With `Cc1cccc([C@H](C)c2c[nH]cn2)c1C` [Dexmedetomidine HCl] the relative cell viability [1] was 111, the relative cell viability [2] was 107 and the relative cell viability [3] was 102. The relative cell viability [4] was 89.4, the relative cell viability [5] was 106 and the relative cell viability [6] was 96.7. The relative cell viability [7] was 98.5 and the relative cell viability [8] was 99.5.
Work on `Cn1c(CCCC(=O)O)nc2cc(N(CCCl)CCCl)ccc21` [Bendamustine HCL] yielded a relative cell viability [1] of 111, a relative cell viability [2] of 111 and a relative cell viability [3] of 108. The relative cell viability [4] was 110, the relative cell viability [5] was 114 and the relative cell viability [6] was 114. It also gave a relative cell viability [7] of 110 and a relative cell viability [8] of 111.
Compound `CN1[C@@H]2CC(O)C[C@H]1[C@@H]1O[C@@H]12` (some centres undefined) [Scopine] has a relative cell viability [1] of 98.4, a relative cell viability [2] of 101 and a relative cell viability [3] of 100. It also gave a relative cell viability [4] of 105, a relative cell viability [5] of 94.7 and a relative cell viability [6] of 99.2. The relative cell viability [7] was 96.5 and the relative cell viability [8] was 105.
`CCCN1C[C@H](CSC)C[C@@H]2c3cccc4[nH]cc(c34)C[C@H]21` [Pergolide mesylate] gave a relative cell viability [1] of 103, a relative cell viability [2] of 100 and a relative cell viability [3] of 106. For the same compound, the relative cell viability [4] was 109, the relative cell viability [5] was 105 and the relative cell viability [6] was 102. It also gave a relative cell viability [7] of 110 and a relative cell viability [8] of 120.
`CC(O)(CS(=O)(=O)c1ccc(F)cc1)C(=O)Nc1ccc(C#N)c(C(F)(F)F)c1` (centres undefined) [Bicalutamide] was tested, and the relative cell viability [1] was 106, the relative cell viability [2] was 107 and the relative cell viability [3] was 107. The relative cell viability [4] was 104, the relative cell viability [5] was 106 and the relative cell viability [6] was 111. For the same compound, the relative cell viability [7] was 110 and the relative cell viability [8] was 107.
`COC(=O)C1=CCCN(C)C1` [Arecoline] was tested, and the relative cell viability [1] was 105, the relative cell viability [2] was 108 and the relative cell viability [3] was 106. For the same compound, the relative cell viability [4] was 111, the relative cell viability [5] was 109 and the relative cell viability [6] was 112. For the same compound, the relative cell viability [7] was 109 and the relative cell viability [8] was 111.
With `C[C@]12C/C(=C/O)C(=O)C[C@@H]1CC[C@@H]1[C@@H]2CC[C@@]2(C)[C@H]1CC[C@]2(C)O` [Oxymetholone] the relative cell viability [1] was 104, the relative cell viability [2] was 104 and the relative cell viability [3] was 104. It also gave a relative cell viability [4] of 114, a relative cell viability [5] of 104 and a relative cell viability [6] of 102. The relative cell viability [7] was 105 and the relative cell viability [8] was 115.
`CN1[C@@H]2CC[C@H]1C[C@@H](OC(=O)[C@H](CO)c1ccccc1)C2` [Hyoscyamine] gave a relative cell viability [1] of 104, a relative cell viability [2] of 103 and a relative cell viability [3] of 109. It also gave a relative cell viability [4] of 106, a relative cell viability [5] of 109 and a relative cell viability [6] of 101. It also gave a relative cell viability [7] of 114 and a relative cell viability [8] of 116.
`CCOC(=O)c1cncn1[C@H](C)c1ccccc1` [Etomidate] showed a relative cell viability [1] of 101, a relative cell viability [2] of 107 and a relative cell viability [3] of 118. For the same compound, the relative cell viability [4] was 115, the relative cell viability [5] was 104 and the relative cell viability [6] was 109. For the same compound, the relative cell viability [7] was 104 and the relative cell viability [8] was 109.
`CNC(=O)Oc1ccc2c(c1)[C@]1(C)CCN(C)[C@@H]1N2C` [Physostigmine Salicylate] was tested, and the relative cell viability [1] was 89.5, the relative cell viability [2] was 84.3 and the relative cell viability [3] was 69.5. It also gave a relative cell viability [4] of 41.9, a relative cell viability [5] of 84.3 and a relative cell viability [6] of 84.1. For the same compound, the relative cell viability [7] was 64.7 and the relative cell viability [8] was 48.8.
Compound `O=C1CC[C@@]2(O)[C@H]3Cc4ccc(O)c5c4[C@@]2(CCN3CC2CC2)[C@H]1O5` [Naltrexone HCl] has a relative cell viability [1] of 102, a relative cell viability [2] of 106 and a relative cell viability [3] of 99.6. It also gave a relative cell viability [4] of 108, a relative cell viability [5] of 107 and a relative cell viability [6] of 106. The relative cell viability [7] was 113 and the relative cell viability [8] was 110.
Compound `CC[C@@]1(O)C(=O)OCc2c1cc1n(c2=O)Cc2cc3ccccc3nc2-1` [Camptothecin] has a relative cell viability [1] of 104, a relative cell viability [2] of 103 and a relative cell viability [3] of 93.9. The relative cell viability [4] was 37.7, the relative cell viability [5] was 104 and the relative cell viability [6] was 105. It also gave a relative cell viability [7] of 89.7 and a relative cell viability [8] of 35.6.
Work on `C[C@]12CC[C@H](O)CC1=CC[C@@H]1[C@@H]2CC[C@]2(C)C(=O)CC[C@@H]12` [Dehydroepiandrosterone] yielded a relative cell viability [1] of 102, a relative cell viability [2] of 94 and a relative cell viability [3] of 96.2. The relative cell viability [4] was 111, the relative cell viability [5] was 95.4 and the relative cell viability [6] was 95.8. The relative cell viability [7] was 93.8 and the relative cell viability [8] was 111.
Compound `CNCC(=O)c1ccc(O)c(O)c1` [Adrenalone HCl] has a relative cell viability [1] of 97.4, a relative cell viability [2] of 101 and a relative cell viability [3] of 106. It also gave a relative cell viability [4] of 108, a relative cell viability [5] of 99.1 and a relative cell viability [6] of 105. The relative cell viability [7] was 99.6 and the relative cell viability [8] was 107.
With `C=CCN1CC[C@]23c4c5ccc(O)c4O[C@H]2C(=O)CC[C@@]3(O)[C@H]1C5` [Naloxone HCl] the relative cell viability [1] was 109, the relative cell viability [2] was 103 and the relative cell viability [3] was 104. It also gave a relative cell viability [4] of 117, a relative cell viability [5] of 104 and a relative cell viability [6] of 104. For the same compound, the relative cell viability [7] was 109 and the relative cell viability [8] was 113.
`Cc1cccc(Cc2c[nH]cn2)c1C` [Detomidine HCl] was tested, and the relative cell viability [1] was 100, the relative cell viability [2] was 94.5 and the relative cell viability [3] was 101. The relative cell viability [4] was 103, the relative cell viability [5] was 92.9 and the relative cell viability [6] was 88.2. The relative cell viability [7] was 98.6 and the relative cell viability [8] was 113.
For `C/C=C(\C)C(=O)N[C@@H](c1ccccc1)[C@@H](O)C(=O)O[C@H]1C[C@@]2(O)[C@@H](OC(=O)c3ccccc3)[C@@H]3[C@]4(OC(C)=O)CO[C@@H]4C[C@H](O)[C@@]3(C)C(=O)[C@H](OC(C)=O)C(=C1C)C2(C)C` [Cephalomannine], the relative cell viability [1] was 24.9, the relative cell viability [2] was 28 and the relative cell viability [3] was 23.6. The relative cell viability [4] was 28, the relative cell viability [5] was 21.5 and the relative cell viability [6] was 21.7. For the same compound, the relative cell viability [7] was 20.2 and the relative cell viability [8] was 25.3.
Work on `CC(=O)O[C@H]1C[C@@H]2CC[C@@H]3[C@H](CC[C@@]4(C)[C@H]3C[C@H]([N+]3(C)CCCCC3)[C@@H]4OC(C)=O)[C@@]2(C)C[C@@H]1[N+]1(C)CCCCC1` [Pancuronium] yielded a relative cell viability [1] of 103, a relative cell viability [2] of 101 and a relative cell viability [3] of 102. It also gave a relative cell viability [4] of 109, a relative cell viability [5] of 101 and a relative cell viability [6] of 105. For the same compound, the relative cell viability [7] was 108 and the relative cell viability [8] was 101.
Compound `Cc1cccc(C)c1NC(=O)CN1CCCC1=O` [Nefiracetam] has a relative cell viability [1] of 101, a relative cell viability [2] of 99.1 and a relative cell viability [3] of 102. The relative cell viability [4] was 104, the relative cell viability [5] was 101 and the relative cell viability [6] was 97.1. The relative cell viability [7] was 105 and the relative cell viability [8] was 101.
